Assay outcomes: PubChem, National Center for Advancing Translational Sciences (NCATS)
The list is not random: actives were taken first. Their share in the collection is about 1.1%.
Eya2 phos inh = inhibitors of human Eya2 phosphatase activity | recombinant Eya2, OMFP fluorescence dephosphorylation (OMFP is methylfluorescein phosphate) | hit rate 0.006% among 330,000 | AID 488837 | Potency, µM (series often up to 76.9 µM), most hits filed as inhibitors | O00167
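Eya2 (0.2 uM) preincubated 10 min at ambient with compound, then OMFP substrate added at 50 uM; 10 min reaction in 50 mM HEPES pH 7.5, 50 mM NaCl, 5 uM MgCl2, 0.05% BSA, 1 mM DTT. Fluorescence read at Ex 485/Em 525 nm.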
12-LOX inh = ALOX12 (human) lipoxygenase inhibition; AID 1671190; purified 12hLO, xylenol orange hydroperoxide absorbance; hit rate 1.1% among 580,000; Potency, µM (highest dose often 108 µM), hits mostly inhibitors; P18054
Target sequence (P18054 whole entry, looked up): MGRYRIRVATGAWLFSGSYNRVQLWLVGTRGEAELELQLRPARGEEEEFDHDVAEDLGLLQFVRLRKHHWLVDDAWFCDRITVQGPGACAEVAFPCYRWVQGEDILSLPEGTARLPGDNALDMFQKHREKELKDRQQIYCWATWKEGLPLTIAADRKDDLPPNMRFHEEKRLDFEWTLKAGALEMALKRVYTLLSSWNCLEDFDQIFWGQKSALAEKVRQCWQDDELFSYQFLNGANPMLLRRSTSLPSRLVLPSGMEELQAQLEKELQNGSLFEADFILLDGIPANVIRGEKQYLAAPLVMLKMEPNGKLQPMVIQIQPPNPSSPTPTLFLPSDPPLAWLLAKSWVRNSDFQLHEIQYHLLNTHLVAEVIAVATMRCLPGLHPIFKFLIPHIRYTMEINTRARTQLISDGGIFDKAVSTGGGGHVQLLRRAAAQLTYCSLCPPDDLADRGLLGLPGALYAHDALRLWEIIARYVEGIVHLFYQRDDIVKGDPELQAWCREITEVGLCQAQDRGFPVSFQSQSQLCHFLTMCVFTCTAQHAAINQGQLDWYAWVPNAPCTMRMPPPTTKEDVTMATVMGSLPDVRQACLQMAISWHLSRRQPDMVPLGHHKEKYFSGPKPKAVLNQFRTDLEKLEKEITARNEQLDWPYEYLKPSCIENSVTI
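Purified human 12hLO (150 nM final) in 25 mM Hepes, 0.01% Triton X-100, pH 7.0 was preincubated 15 min at room temperature with compound. Then 40 uM arachidonic acid was added, 30 min. Hydroperoxide was read by Fe-XO absorbance ratio 573/405 nm.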
TSG101-PTAP inh = blocks PTAP/TSG101 interaction to inhibit HIV-1 budding; 340,000 tested, under 10 active; Potency, µM (highest dose often 115 µM), actives largely listed as inhibitors; Q99816; Fluorescence polarization, FITC-PTAP peptide / Tsg101 binding; active = well fitted inhibition curve with a large enough effect in the main read-out, with a control signal flat, not every such curve was filed as active; inconclusive = small, poorly fitted or top-dose-only effect, or effect the other way, or a change in a side signal; inactive = no such curve, though single readings can be large or run the other way
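Compounds were pin-transferred onto Tsg101 binding domain (10 uM final) in HEPES pH 7.5 buffer, then FITC-PTAP peptide was added at 50 nM final. After 20 min at RT, polarization reported peptide displacement across a qHTS concentration series.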
USP2a inh = inhibitors of human ubiquitin-specific protease USP2a | Potency, µM (titrated, usually from 38.3 µM), hits mostly inhibitors | hit rate 0.01% among 330,000 | USP2 core, Ub-CHOP2 coupled fluorogenic reporter, 485/531 | AID 463254
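USP2 core (10nM final) preincubated 30min RT with compound in 20mM Tris-HCl pH 8.0, 2mM CaCl2, 2mM beta-mercaptoethanol, 0.05% CHAPS; 25nM Ub-CHOP2 plus 25nM reporter substrate added, fluorescence (Ex485/Em531) read after 60min.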
A number is an active result; . = inactive; ? = inconclusive; / = no result shown; ! = a repeat was not active; [ ] = another dose, or the depositor's remark. Unless noted, calls follow the shape of the dose curve; as a rule, active = well fitted curve in the direction sought with a large enough effect; inconclusive = small, poorly fitted or top-dose-only effect, or another doubt; inactive = no such curve, though single readings can be large; an effect the other way counts as inactive or inconclusive.

SMILES	Eya2 phos inh	12-LOX inh	TSG101-PTAP inh	USP2a inh
CC(CN1CCCCC1)OC(=O)c1cccc(F)c1 (stereo unspecified)	.	56.2µM	.	.
CC(C)c1ccc(NC(=O)CN2CCN(C(=O)c3cccs3)CC2)cc1	/	.	/	/
Cc1cccc(NC(=O)c2ccc(N(C)C)cc2)c1C	/	.	/	/
COc1cccc(CC(=O)N2CCC3(CC2)N(C)C(=O)CS3(=O)=O)c1	/	.	/	/
CCCNC(=O)N[C@@H]1CCC[C@@H](C(=O)N(CC)CC)CC(=O)N(C)C1	/	39.8µM	/	/
CNc1nc(SCC(=O)Nc2cc(C)on2)nc2ccccc12	/	.	/	/
O=C(CSc1n[nH]c(-c2ccc(Br)cc2)n1)c1cc(F)ccc1F	/	32µM	/	/
O=C(COc1ccccc1)N1CCC2(CC1)NC(=O)N(c1ccccc1Cl)N2	/	.	/	/
O=C(O)CCC(=O)N1CCC2(CC1)Cc1ccccc1N(C(=O)c1ccc(Cl)cc1)C2	/	.[6.33 µM]	/	/
CCCCC1CCC(C(=O)Nc2ccc(OC)c3ncccc23)CC1 (stereo unspecified)	/	.	/	/
O=C(Cn1nc2n(c1=O)CCN(Cc1cccc(Cl)c1)C2=O)NCCC1=CCCCC1	/	.	/	/
Cc1c(OCC(F)(F)F)ccnc1CS(=O)c1nc2ccccc2[nH]1 (stereo unspecified)	.	12.2µM!	.	.
CC1(c2ccccc2)N(Cc2ccccc2C#N)C(=O)OC12CCN(C(=O)CCc1cccnc1)CC2 (stereo unspecified)	/	.	/	/
CC(CNC(=O)Cn1nc(C(N)=O)c2ccccc2c1=O)(c1ccccc1)c1ccccc1	/	31.6µM	/	/
CCCCCCCCCO	/	.	/	/
CC1=C(C)C(C)=C(C#N)C(=C(C#N)C#N)N1	.	1.12µM	.	.
Cc1nc(NC(=O)Cn2ccc(=O)n(C)c2=O)sc1C	/	.	/	/
Cc1ccccc1C(=O)N1CCC2(CC1)NC(=O)N(c1cccc(F)c1)N2	/	1.8µM	/	/
CCOCCOC(=O)c1nc2ccccc2nc1Nc1cc(C)cc(C)c1	/	7.1µM	/	/
COc1cc(Cl)c(C)cc1NC(=O)c1cc(=O)n2c(nc3ccccc32)s1	/	44.7µM	/	/
COc1cccc(CN2CCN(Cc3[nH]c4ccccc4c3C)CC2CCO)c1 (stereo unspecified)	.	.	.	.
C=C(C)CC1Nc2ccccc2NC1CC(=C)C (stereo unspecified)	.	28.2µM	.	.
O=C(COc1ccc(Cl)cc1)NC1=NN(c2ccccc2)C(=O)C1	.	45µM	.	.
COc1ccc2cc(C3CC(c4ccco4)=NN3S(C)(=O)=O)c(Cl)nc2c1 (stereo unspecified)	.	35µM	.	.
Cc1ccc(O)c(NC2=C(Cl)C(=O)N(Cc3ccccc3)C2=O)c1	.	5.62µM	.	.
SMILES	Eya2 phos inh	12-LOX inh	TSG101-PTAP inh	USP2a inh
C/C(=N\NC(=O)c1ccccc1C)c1ccc(C)cc1	/	.	/	/
CSC1=N/C(=C\c2ccc(C)s2)C(=O)S1	.	.	.	.
O=C1/C(=C/c2ccc(O)c(O)c2)Oc2cc(O)ccc21	.	11µM	.	.
Nc1c(N(Cc2ccco2)C(=O)c2ccc(Br)cc2)c(=O)[nH]c(=O)n1Cc1ccccc1	.	28.2µM	.	.
Cc1cccc(NC(=S)NCCc2c[nH]c3ccccc23)c1	.	39.8µM	.	.
COc1ccc(-c2cc(C[C@H]3CNCC[C@H]3CC(=O)NCc3ccccc3)no2)cc1	/	.	/	/
COc1ccccc1CCNC(=O)C1CCN(c2nc(Cl)nc3nc[nH]c23)CC1	/	.	/	/
c1ccc2c(c1)CC/C2=N/Nc1nc2ccccc2[nH]1	.	?	.	.
Cc1[nH]c2ccccc2c1CC(=O)NCc1cn2ccccc2n1	/	.	/	/
CC(=O)O[C@H](CC(=O)O)C[N+](C)(C)C	.	35.5µM!	.	.
CC(=O)Nc1ccc(NC[C@@H]2C=C(C)[C@H](Cc3nnc(C)o3)C[C@H]2C(C)C)cn1	/	.	/	/
CCc1cccc(C)c1NC(=O)Cn1nc(C(=O)O)c2ccccc2c1=O	/	15.8µM	/	/
OC(C#CCN1CCC(c2ccccc2)C1)(c1ccccc1)C1CCCCC1 (stereo unspecified)	/	0.891µM	/	/
CCc1ccc(CNCCNC(=O)c2ccco2)cc1	/	.	.	/
COCC1CN(C2CCC2)CC12CCN(Cc1cccc(OC)c1OC)CC2 (stereo unspecified)	/	.	/	/
CN1CCc2c([nH]c3ccccc23)C12CCN(C(=O)c1ccsc1)CC2	/	.	/	/
CCCNC(=O)c1cccc(NC(=O)CCc2ccccc2)c1	/	.	/	/
Nc1ccc(N2CCCCC2)c(S(=O)(=O)Nc2ccccc2Cl)c1	.	?	.	.
O=C(CN1C(=O)c2ccccc2S1(=O)=O)c1ccc(Cl)cc1Cl	/	8.91µM!	.	/
CCc1noc(CSc2nc(-c3ccco3)nc3ccccc23)n1	/	.	/	/
O=C(c1ccc(Cl)cc1)N1CCC2(C1)C(=O)N(c1ccccc1)c1ccccc12 (stereo unspecified)	/	.[6.33 µM]	/	/
Cc1ccccc1CC(=O)N1CCC2(CC1)NC(=O)N(c1cccc(F)c1)N2	/	2.8µM	/	/
COc1ccccc1CCNC(=O)c1sc(NCc2ccccc2)nc1C	/	.	/	/
COc1ccc(NS(=O)(=O)c2cc(OC)ccc2OC)cc1	/	.	.	/
COc1ccc(C2(CNC(=O)/C=C\c3ccco3)CCCC2)cc1OC	.	45µM	.	.
SMILES	Eya2 phos inh	12-LOX inh	TSG101-PTAP inh	USP2a inh
CCCNC(=O)COC(=O)c1cc(Cl)c(OC)c(OC)c1	/	.	/	/
Cc1cc(OCCN2CCOCC2)c(C)c2c1CC[C@@H]([C@H](C)C(=O)N1CCCCC1)C2	/	.	/	/
COC(=O)[C@]12CCC(C)(C)C[C@@H]1[C@@H]1C(=O)C=C3[C@@]4(C)C=C(C#N)C(=O)C(C)(C)[C@@H]4CC[C@@]3(C)[C@]1(C)CC2	/	9.68µM	/	/
Cc1cc(C)nc(N/N=C/c2sccc2C)n1	.	.	.	.
Clc1cccc(N2CCN(Cc3ccc(Br)o3)CC2)c1	.	?	.	.
S=c1[nH]nc(Cc2ccccc2)n1Cc1ccco1	.	35.5µM	.	.
O=S(=O)(NCCN1CCOCC1)c1ccc(F)c(Cl)c1	.	20µM	.	.
COC(=O)[C@@H]1Cc2ncn(C)c2CN1S(=O)(=O)c1ccc(F)cc1	/	56.2µM	/	/
O=C(Nc1cccc(-c2nc3ccccc3o2)c1)C1CCCC1	/	.	/	/
N#Cc1ccc(NC(=O)Cn2nc3c(N4CCCC4)nc4ccccc4n3c2=O)cc1	/	.	/	/
O=C1c2ccccc2NC(c2ccc(Cl)cc2Cl)N1O (stereo unspecified)	.	10µM	.	.
Clc1ccc(CNCc2ccccc2Cn2cncn2)c(Cl)c1	/	44.7µM	/	/
C=CCn1c(SCc2nc3ccccc3nc2C)nnc1-c1ccoc1C	.	31.6µM	.	.
Cc1cccc(Nc2nc(-c3ccc4c(c3)CCN4S(C)(=O)=O)cs2)c1	/	35.5µM	/	/
O=S(=O)(c1ccc2ccccc2c1)N1CCOCC1	.	.	.	.
CCOc1cccc(C(=O)NC(=S)Nc2cccc(NC(=O)c3ccccc3Cl)c2)c1	.	11.2µM	.	.
O=C1N(c2ccccc2)c2ccccc2C1(Cc1ccncc1)Cc1ccncc1	.	24.3µM!	.	.
